RTF Ca sens act: increases calcium sensitivity of human cardiac regulated thin filaments. P19429+P45379. IANBD-labeled TnC RTF fluorescence at EC20 calcium; 0% EC20 calcium, 100% full calcium. activation, % at 7.2 µM. 340,000 compounds, 0.24% hits. AID 493008;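 active = activation above the mean over all tested compounds plus 3 SD, cut at about 30% in these data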;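 also: rise in fluorescence read as greater calcium sensitivity of cardiac thin filaments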
ANO1 activ: activators or potentiators of mouse TMEM16A chloride channel; 340,000 compounds, 0.3% hits; B-score at 10 µM; HEK293 TMEM16A/YFP-H148Q/I152L, iodide quench fluorescence; stronger effect = lower value;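 active = fluorescence-ratio B-score plate-corrected deviation score at least 3 library SD below zero, with starting fluorescence score within 5 deviations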;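 also: channel opened by trigger with iodide after compound preincubation; score built on the fluorescence ratio of max minus min over baseline; more negative score means more quench and so TMEM16A activation or potentiation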
CRFBP-R2 block: blocks CRF-induced signaling of the CRF-BP/CRF-R2 complex. HEK293 CRF-R2/CRF-BP, CRF-induced calcium fluorescence. inhibition, % at 11.8 µM. 350,000 compounds, 0.59% hits. AID 588475;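 active = inhibition of the ligand-induced calcium signal above about 50% at the single tested concentration, limit read from the data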
ANO1 block: blocks the mouse calcium-activated chloride channel TMEM16A; 310,000 compounds, 1.2% hits; HEK293 TMEM16A/YFP iodide influx fluorescence, ionomycin; AID 588511; normalized B-score (activity score, 25-100; higher = stronger inhibition) at 10 µM; Q8BHY3;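 active = ratio plate-corrected score three or more library SD toward inhibition, starting fluorescence score within five deviations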;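 also: score derived from kinetic fluorescence span divided by baseline fluorescence per well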
CRFBP-R2 agonist: CRF-BP/CRF-R2 complex agonism; 350,000 compounds, 0.46% hits; HEK293 CRF-R2/CRF-BP, calcium dye fluorescence (FLIPR); percent of saturating CRF peptide response; activation, % at 13.2 µM;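 active = activation of at least 50%, plus an integration ratio under a set limit after plate pattern correction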;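 also: plate controls were neutral control wells without compound for no effect and CRF at EC100 for full effect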
RTF Ca sens inh: cardiac RTF calcium desensitization. IANBD-labeled cardiac RTF, Ca2+ fluorescence. inhibition, % at 7.15 µM. P19429+P45379. 340,000 compounds, 0.12% hits;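 active = inhibition above the mean inhibition of all tested compounds plus 3 SD, cut at about 17% in these data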;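 also: assay run at fixed EC70 calcium of 1.6 mM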
* = called active by the depositor; i = inactive; . = no result shown. Sampled rows, rich in hits. Any-hit rate of the full collection: about 2.4%.

SMILES	RTF Ca sens act	ANO1 activ	CRFBP-R2 block	ANO1 block	CRFBP-R2 agonist	RTF Ca sens inh
COc1ccc(-c2nc3n(n2)C(c2ccccc2Cl)C(C(N)=O)=C(C)N3)cc1 (configuration not stated)	4.4	i	-6.7	i	-0.8	-7.7
COc1cc(S(=O)(=O)N2CCC(O)(c3cccc(C(F)(F)F)c3)CC2)ccc1-n1cnnn1	-1.8	i	-34.6	i	-0.6	-2.6
O=C(O)CNC(=O)c1ccc(NC(=O)/C(=C/c2ccccc2)NC(=O)c2ccccc2)cc1	-4.6	i	-1.7	i	0.6	-4.6
CCCC1NC(=O)c2cc3ccccc3cc2-n2c1nc1cc(Cl)ccc1c2=O (configuration not stated)	.	.	-12.8	.	0.2	.
Cc1sc2nc(CN(Cc3cccs3)C(=O)NC3CCCCC3)[nH]c(=O)c2c1C	-5.7	i	52.2*	i	-0.3	-11.3
CCCCC(=O)NC(=S)NNC(=O)c1ccc(OC)cc1	3.0	i	30.6	i	85.3*	-15.7
CCOC(=O)c1cccc(NC(=O)C2CCN(S(=O)(=O)c3cccs3)CC2)c1	3.7	i	-6.5	i	-1.3	-4.0
COC(=O)c1ccc2c(c1)C(=O)/C(=C/c1ccc(O)cc1)O2	5.5	i	-80.7	i	76.7*	-1.6
CC1=C(C(=O)OC(C)(C)C)C(c2cccc3ccccc23)NC(=O)N1 (configuration not stated)	-0.4	.	65.4*	i	0.1	-4.8
CCSc1ccccc1C(=O)Nc1ccc(S(=O)(=O)NC(C)=O)cc1	-5.7	i	13.7	i	1.9	4.5
COC(=O)COc1ccc(Oc2nc(SC)nc(N(C)C)n2)nn1	6.1	i	-54.5	i	55.4*	-8.6
O=C(Nc1ccc(Cl)c(Cl)c1)N1CCSCC1	7.4	i	-17.8	i	1.3	11.2
COc1cc(C(C#N)N2CCC(c3ccccc3)=N2)ccc1O (configuration not stated)	1.4	i	2.6	i	0.2	7.2
COc1ccc(CNc2cc([N+](=O)[O-])ccc2OC)cc1	0.7	i	88.6*	i	-1.6	6.8
O=c1oc2c(O)cccc2cc1-c1nc2ccccc2[nH]1	152.9*	i	-105.2	i	183.6*	-282.9
O=C(c1cc(-c2ccccc2Cl)nc2ccc(Br)cc12)N1CCN(c2ccccn2)CC1	2.9	i	-6.1	25*	2.2	7.3
CCS(=O)(=O)c1ccc(C(=O)NC2CC2)c(Cl)c1Cl	2.8	i	30.2	i	-4.1	-8.0
Cc1ccc(CS(=O)(=O)c2ncc(Cl)c(C(=O)Nc3ccc(OC(F)F)cc3)n2)cc1	-1.9	i	54.4*	i	0.1	-4.5
Cc1cc([N+](=O)[O-])ccc1NCc1ccccc1	-3.4	i	113.7*	i	1.3	-9.6
O=C(O)c1cccc(NC(=S)NC(NC(=O)c2ccco2)C(Cl)(Cl)Cl)c1 (configuration not stated)	3.0	i	6.5	i	0.7	-14.8
CC(=O)Nc1cccc(NC(=O)C(C)N2c3cccc4cccc(c34)S2(=O)=O)c1 (configuration not stated)	-4.8	i	26.6	i	1.6	-14.5
COc1ccccc1OCCNC(=O)c1cccc(S(=O)(=O)NCc2ccccc2)c1	-1.4	i	-10.4	.	0.3	-7.8
Cc1ccc(Cc2cnc(NC(=O)CN3CCOCC3)s2)cc1Cl	6.5	i	-17.7	i	0.8	-4.7
Cc1cc(C)cc(OCc2nnc(SCC(=O)N3CCN(c4ccccc4)CC3)o2)c1	-4.7	i	14.2	i	0.4	-1.2
CCCC1CC(C#N)N(N(C)C)C1=C(C#N)C#N (configuration not stated)	1.1	i	51.9*	i	-0.3	-2.2
O=C(Nc1cc(C(F)(F)F)ccc1N1CCCCC1)C1=COCCO1	.	.	5.5	.	-0.6	.
COc1cc(Cl)c(C)cc1NC(=O)CNC(=O)Cn1cnc2ccccc2c1=O	0.5	i	-19.4	i	1.6	-7.9
O=C(Nc1ccc2nc(-c3ccccc3)oc2c1)c1ccco1	5.0	-13.9*	-20.9	i	-5.0	-4.0

Screening data deposited in PubChem by several laboratories.
